From PubChem BioAssay (NCI) come the findings set out here.

Common to all, as to experiment: NCI-60 one-dose screen, 48 h (100 = growth as untreated, 0 = no growth, -100 = all killed)
In one assay the test system is SK-MEL-2 melanoma. The note with it: 10 µM unless noted.
Another assay deals with EKVX NSCLC. Particulars: 10 µM unless noted.
For a further assay, the system named is SN12C renal. The note with it: 10 µM unless noted.
The next assay concerns UO-31 renal. The note with it: 10 µM unless noted.
A further assay relates to TK-10 renal. The note with it: 10 µM unless noted.
The test system of the next assay is ACHN renal. The note with it: 10 µM unless noted.
The test system of another assay is CAKI-1 renal. Particulars: 10 µM unless noted.
In the next assay the test system is A498 renal. The note with it: 10 µM.
The subject of another assay is HL-60(TB) leukemia. The note with it: 10 µM unless noted.
The test system of another assay is MOLT-4 leukemia. Particulars: 10 µM unless noted.
The subject of the next assay is SR leukemia. Particulars: 10 µM unless noted.
Another assay has as its system RPMI-8226 leukemia. The note with it: 10 µM unless noted.
Another assay concerns OVCAR-8 ovarian. Particulars: 10 µM unless noted.
For the next assay, the system named is OVCAR-5 ovarian. Particulars: 10 µM unless noted.
The subject of another assay is OVCAR-4 ovarian. The note with it: 10 µM unless noted.
The next assay deals with SK-OV-3 ovarian. Particulars: 10 µM unless noted.
For a further assay, the system named is IGROV1 ovarian. The note with it: 10 µM unless noted.
Another assay concerns OVCAR-3 ovarian. Particulars: 10 µM unless noted.
Another assay deals with HS 578T breast. Particulars: 10 µM unless noted.
The next assay concerns CCRF-CEM leukemia. The note with it: 10 µM unless noted.

This is part of a sample that, as a whole, favours compounds with a hit. Of some 83,000 tested, about 20% had one in any assay.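 Assay: single dose, 48 h. Readout: percent growth (0 = no net growth; negative = cell death). Active: <10.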 Values without a mark were called inactive. Activity calls are given as the source filed them.

For `CCC[CH2][Sn]([CH2]CCC)([CH2]CCC)[O]c1ccc(Cl)cc1Cl`, the growth in the assay on SK-MEL-2 melanoma was -66.9% (active); in the assay on EKVX NSCLC, -51.7% (active); in the assay on SN12C renal it was -69% (active); in the assay with UO-31 renal it was -85.3% (active); with TK-10 renal, -91.7% (active); with ACHN renal, -69.5% (active). Further, the growth with CAKI-1 renal is -56.6% (active); in the assay with A498 renal, -98.1% (active); with HL-60(TB) leukemia, -23.9% (active); with MOLT-4 leukemia it was -6.07% (active); in the assay with SR leukemia it was -30.4% (active); in the assay on RPMI-8226 leukemia it was -9.16% (active). Besides, the growth in the assay with OVCAR-8 ovarian is -48.1% (active); in the assay with OVCAR-5 ovarian it was -66.3% (active); with OVCAR-4 ovarian, -100% (active); with SK-OV-3 ovarian, -97.5% (active); in the assay with IGROV1 ovarian, -66.9% (active); in the assay on OVCAR-3 ovarian, -100% (active). Moreover, the growth in the assay with HS 578T breast is -10.3% (active).

Consider `C[CH2][Sn]([Cl])([Cl])[CH2]C.Oc1ccccc1C=NCCN=Cc1ccccc1O`, for which the growth with SK-MEL-2 melanoma is 116%; in the assay on EKVX NSCLC it was 96.9%; in the assay with SN12C renal, 101%; with UO-31 renal, 72.8%; in the assay on TK-10 renal, 117%; in the assay with ACHN renal it was 97.5%. Besides, the growth is 86.5% with CAKI-1 renal; 103% in the assay with A498 renal; 92.5% with CCRF-CEM leukemia; 86.1% in the assay on MOLT-4 leukemia; 103% with SR leukemia; 91.9% in the assay with RPMI-8226 leukemia. Also, the growth with OVCAR-8 ovarian is 100%; with OVCAR-5 ovarian, 104%; in the assay with SK-OV-3 ovarian, 101%; in the assay on OVCAR-3 ovarian, 103%; in the assay on HS 578T breast, 100%.

As to `CC1=C(CNO)C2=C(C)C3(CC3)[C@@](C)(O)C(=O)C2=C1`, the growth in the assay on SK-MEL-2 melanoma is -44.4% (active); in the assay on EKVX NSCLC, 9.85% (active); in the assay with SN12C renal it was 18.7%; in the assay on UO-31 renal, -57.7% (active); in the assay with TK-10 renal, -0.334% (active); in the assay on ACHN renal, -48.3% (active). The growth was -9.31% (active) in the assay on CAKI-1 renal; -70.9% (active) in the assay on A498 renal; 73.9% with CCRF-CEM leukemia; 51% with MOLT-4 leukemia; 99.4% with RPMI-8226 leukemia; 1.01% (active) with OVCAR-5 ovarian. Further, the growth in the assay with OVCAR-4 ovarian was -8.4% (active); with SK-OV-3 ovarian it was 4% (active); in the assay with OVCAR-3 ovarian, -16.5% (active); in the assay on HS 578T breast, 40.2%.

Consider `COc1cc2c(cc1OCCCn1c(-c3ccccn3)nc3ccccc31)N=C[C@@H]1CCCN1C2=O`, for which the growth was -71.1% (active) with SK-MEL-2 melanoma; 43.3% in the assay with EKVX NSCLC; 26% with SN12C renal; -53.7% (active) in the assay with UO-31 renal; -20.8% (active) in the assay with TK-10 renal; -64.9% (active) in the assay on ACHN renal. Moreover, the growth was -6.53% (active) in the assay on CAKI-1 renal; -72.1% (active) with A498 renal; 5.34% (active) in the assay on CCRF-CEM leukemia; 8.22% (active) in the assay on MOLT-4 leukemia; 3.55% (active) in the assay with SR leukemia; -37.5% (active) in the assay on RPMI-8226 leukemia. Further, the growth in the assay on OVCAR-8 ovarian is 25.5%; in the assay with OVCAR-5 ovarian it was 2.58% (active); in the assay on OVCAR-4 ovarian, 15.6%; with SK-OV-3 ovarian it was 30.8%; in the assay with IGROV1 ovarian, -62.3% (active); in the assay with OVCAR-3 ovarian it was 2.94% (active). In the assay with HS 578T breast, the growth was -2.53% (active).

As to `CCOC(=O)N1CC1`, the growth in the assay with SK-MEL-2 melanoma was 105%; with EKVX NSCLC, 84%; in the assay on SN12C renal it was 95.8%; in the assay with UO-31 renal it was 80.7%; with TK-10 renal it was 112%; in the assay with ACHN renal it was 94.8%. In addition, the growth was 95.1% in the assay with CAKI-1 renal; 111% with A498 renal; -20.9% (active) in the assay with SR leukemia; 91.2% in the assay with RPMI-8226 leukemia; 101% in the assay on OVCAR-8 ovarian; 97.1% in the assay with OVCAR-5 ovarian. The growth with OVCAR-4 ovarian is 93.1%; in the assay on SK-OV-3 ovarian it was 111%; with IGROV1 ovarian it was 93.5%; in the assay with OVCAR-3 ovarian, 111%; with HS 578T breast, 112%.

Take `CCN1C(=O)C(=C/C=C/c2ccccc2)C(=O)N(CC)C1=O`: the growth is 99.9% in the assay on SK-MEL-2 melanoma; 112% in the assay on EKVX NSCLC; 75.8% in the assay on SN12C renal; 70.1% in the assay with UO-31 renal; 94.3% in the assay with TK-10 renal; 70.3% in the assay on ACHN renal. Besides, the growth is 87.8% in the assay on CAKI-1 renal; 94.3% in the assay on A498 renal; -14.1% (active) with CCRF-CEM leukemia; 6.92% (active) in the assay on MOLT-4 leukemia; -6.58% (active) in the assay with SR leukemia; 61% in the assay with RPMI-8226 leukemia. In addition, the growth was 54% with OVCAR-8 ovarian; 107% in the assay with OVCAR-5 ovarian; 111% in the assay on OVCAR-4 ovarian; 103% in the assay with SK-OV-3 ovarian; 84.5% in the assay on IGROV1 ovarian; 42.6% in the assay on OVCAR-3 ovarian. The growth in the assay on HS 578T breast is 91.2%.

Regarding `COc1cc2ncnc(Nc3ccc(F)c(Cl)c3)c2cc1OCC(=O)N1CCN(C)CC1`, the growth in the assay on SK-MEL-2 melanoma is 94.4%; in the assay with EKVX NSCLC, 61.8%; in the assay on SN12C renal, 76.9%; in the assay with UO-31 renal, 55.9%; in the assay with TK-10 renal, 23.4%; in the assay with ACHN renal, 37.8%. Moreover, the growth with CAKI-1 renal is 44.1%; with A498 renal it was 69.9%; in the assay with CCRF-CEM leukemia, 87%; in the assay on MOLT-4 leukemia, 81.2%; in the assay on SR leukemia, 74.5%; in the assay on RPMI-8226 leukemia, 90.5%. For the same compound, the growth with OVCAR-8 ovarian is 90%; with OVCAR-5 ovarian, 78.4%; in the assay with OVCAR-4 ovarian, 79.5%; in the assay with SK-OV-3 ovarian it was 13.7%; in the assay on IGROV1 ovarian, 48.2%; with OVCAR-3 ovarian, 78.2%. Moreover, the growth in the assay on HS 578T breast was 93.4%.

For `COC(=O)[C@@H](C)C[C@H](Cc1ccccc1)NC(=O)c1csc([C@@H](C[C@H](C(C)C)N(C)C(=O)[C@@H](NC(=O)C23CC(NC(C)=O)(C2)C3)C2CC2)OC(C)=O)n1`, the growth with SK-MEL-2 melanoma is 49%; with EKVX NSCLC, 78.8%; in the assay with SN12C renal it was 51.7%; in the assay with UO-31 renal it was 95.4%; with TK-10 renal, 77.1%; with ACHN renal, 96.2%. In addition, the growth with CAKI-1 renal is 95.3%; with A498 renal, 48.3%; in the assay with CCRF-CEM leukemia it was 9.99% (active); in the assay on MOLT-4 leukemia it was 57.4%; with SR leukemia, 29.1%; in the assay on RPMI-8226 leukemia it was 12%. The growth in the assay on OVCAR-5 ovarian was 103%; in the assay on OVCAR-4 ovarian, 77.7%; with SK-OV-3 ovarian, 78.9%; with IGROV1 ovarian, 49.4%; in the assay with OVCAR-3 ovarian, -7.77% (active); with HS 578T breast, 7.48% (active).
